Bioassay records (PubChem BioAssay)
In the library only some 5.7% were active in any assay of this set; here they are far more common.
hgDAF-12 ag = activates the H. glycines DAF-12 receptor ligand-binding domain; HEK293 GAL4-hgDAF12 UAS-luciferase reporter, agonist luminescence; normalized to butyrate control; activation, % at 6.8 µM; hit rate 1.8% among 370,000;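 active = activation above a cutoff set at the mean of all screened compounds plus 3 SD, cut at about 10% in these data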
ssDAF12 agonist = S. stercoralis DAF-12 activation, primary screen | activation, % at 6.8 µM | AID 652126 | HEK293 ssDAF-12/GRIP1 lit1-tk-luc reporter, luminescence; % of 3 µM dafachronic acid response | hit rate 1% among 370,000;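 active = activation above the mean over all tested compounds plus 3 SD, cut at about 0.9% in these data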
AHR activator = human AHR activation; AHR-responsive luciferase reporter cells, luminescence; activation, % at 5 µM; P35869; hit rate 2.5% among 320,000; in the data active = activation above about 47%
Target sequence (P35869 whole entry, looked up): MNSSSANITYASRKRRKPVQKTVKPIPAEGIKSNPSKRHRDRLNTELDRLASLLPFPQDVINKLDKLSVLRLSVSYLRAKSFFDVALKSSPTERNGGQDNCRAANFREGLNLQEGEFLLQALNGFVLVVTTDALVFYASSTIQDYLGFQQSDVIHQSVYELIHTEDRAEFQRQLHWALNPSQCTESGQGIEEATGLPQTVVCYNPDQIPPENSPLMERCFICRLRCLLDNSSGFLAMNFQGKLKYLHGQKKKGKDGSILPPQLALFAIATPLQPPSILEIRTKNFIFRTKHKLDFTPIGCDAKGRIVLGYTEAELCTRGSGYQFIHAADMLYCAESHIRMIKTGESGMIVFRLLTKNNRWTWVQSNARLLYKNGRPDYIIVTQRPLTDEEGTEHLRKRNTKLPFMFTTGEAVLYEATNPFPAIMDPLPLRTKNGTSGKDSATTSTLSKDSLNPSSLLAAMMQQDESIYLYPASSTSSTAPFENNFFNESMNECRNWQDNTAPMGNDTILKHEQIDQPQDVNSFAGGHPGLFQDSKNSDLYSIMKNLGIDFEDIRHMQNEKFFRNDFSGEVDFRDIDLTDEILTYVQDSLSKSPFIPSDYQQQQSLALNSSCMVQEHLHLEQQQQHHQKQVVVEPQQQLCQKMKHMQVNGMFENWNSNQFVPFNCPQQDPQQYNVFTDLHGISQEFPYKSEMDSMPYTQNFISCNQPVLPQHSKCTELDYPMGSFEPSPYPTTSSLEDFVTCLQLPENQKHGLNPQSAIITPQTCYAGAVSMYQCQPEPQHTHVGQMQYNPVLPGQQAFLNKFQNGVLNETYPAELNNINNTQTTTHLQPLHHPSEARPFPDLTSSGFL
hcDAF-12 act = H. contortus DAF-12 activation, primary screen; HEK293 hcDAF-12 lit1-tk-luc reporter, luminescence; 0% DMSO, 100% Δ7-dafachronic acid; hit rate 1.4% among 370,000; activation, % at 6.8 µM;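 active = activation above the mean of all tested compounds plus 3 SD, cut at about 5.5% in these data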
DAX1 inh-1 = inhibits human nuclear receptor DAX1. hit rate 0.99% among 340,000. inhibition, % at 6.75 µM. HEK293 Gal4-DAX1 luciferase reporter, luminescence. P51843. AID 504766;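 active = inhibition above the mean over all tested compounds plus 3 SD, cut at about 4.2% in these data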;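 note: inhibition shows as a rise in luminescence from relieved DAX1 repression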
DAX1 inh-2 = DAX1 (NR0B1) inhibition, primary screen. hit rate 1.1% among 370,000. HEK293T StAR-luciferase reporter, SF-1/DAX-1 repression relief. AID 652010. inhibition, % at 6.8 µM;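 active = inhibition above the mean over all tested compounds plus 3 SD, cut at about 3.6% in these data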;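 note: higher inhibition means more luminescence from relief of DAX-1 repression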
Of the large screens only hits and unclear results are named; the others gave an inactive call.

O=C(O)c1ccc(Cl)c(NCc2cccs2)c1	none
COc1ccc(-c2[nH]c(-c3ccc(Cl)cc3)nc2SCC(=O)Nc2nccs2)cc1	AHR activator 62
CN(C)CCNS(=O)(=O)c1ccc(N2CCc3ccccc32)c([N+](=O)[O-])c1	none
O=c1cc(-c2ccsc2)oc2cc(-c3ccc4c(c3)OCO4)ccc12	DAX1 inh-1 4.7
Fc1ccc(-c2csc(/C=C/c3ccc4c(c3)OCO4)n2)cc1	ssDAF12 agonist 1.1, AHR activator 82.0
Cc1oc(-c2cc(F)ccc2F)nc1CN1CCN(c2cnccn2)CC1	AHR activator 54
CCCCOCCCNC(=O)C[C@@H]1C[C@@]2(C(=O)OC)CCCCC=C2N(Cc2ccc(Cl)cc2Cl)C1=O	none (no result: AHR activator, DAX1 inh-1)
Cc1c(NC(=O)CSc2ccc(Cl)cc2)cccc1-c1nc2cc(Cl)ccc2o1	AHR activator 97
Nc1nc(-c2ccco2)nn1C(=O)c1ccc(Cl)cc1	none
Oc1ccc(Cl)cc1N=Nc1ccccc1	none
CCOc1ccc(/C=C/C(=O)Oc2ccc(OC)cc2)cc1	none
CCOc1ncccc1C(=O)Nc1nc(C(C)(C)C)cs1	AHR activator 59.2
COc1ccc(C2C(C(=O)NCC3CCCO3)CCC(=O)N2c2ccc3c(c2)OCO3)cc1 (configuration not stated)	DAX1 inh-1 4.4
CCOc1cc(/C=N/O)ccc1OCc1ccc(C)cc1	none
Cc1nc(-c2ccc(S(=O)(=O)Oc3ccc(Cl)cc3Cl)s2)cs1	none
CN(C=O)c1ccc(CSc2ccccc2)cc1	hgDAF-12 ag 12 (no result: AHR activator)
CC(C)c1ccc(OCC(=O)N2CCCCCC2)c(Br)c1	hgDAF-12 ag 11
COc1ccc([C@H]2C=C3CN(C(=O)OC(C)(C)C)S(=O)(=O)[C@H]3C[C@H]2OC(=O)c2ccc(C(F)(F)F)cc2)cc1	hcDAF-12 act 5.7
CN(C)S(=O)(=O)c1cc(NC(=O)[C@H](Cc2ccccc2)N2C(=O)c3ccccc3C2=O)ccc1Cl	AHR activator 71.3
CC1CCC/C(=N/Nc2nc3ccccc3s2)C1 (configuration not stated)	AHR activator 62, hcDAF-12 act 6.4, DAX1 inh-1 5.3
Cc1cc(NC(=O)CSCC(=O)Nc2cc(C(F)(F)F)ccc2N2CCCCC2)no1	hcDAF-12 act 6.0 (no result: AHR activator)
COc1ccc(C(=O)OCC(=O)Nc2sccc2C(N)=O)cc1[N+](=O)[O-]	none
C=CCN(C)CC#Cc1ccc(OC)cc1	none (no result: AHR activator, DAX1 inh-1)
O=C(Nc1ccc(O)c(-c2nc3ccccc3s2)c1)C1=COCCO1	AHR activator 50
C/C(=N\O)c1ccc(Cl)c(Cl)c1	none (no result: hgDAF-12 ag, ssDAF12 agonist, hcDAF-12 act, DAX1 inh-1, DAX1 inh-2)
COc1ccccc1OCc1cc(C(=O)N2CCN(C)C(c3ccccc3)C2)no1 (configuration not stated)	DAX1 inh-2 4.2
c1ccc(CCCNc2ncnc3nc[nH]c23)cc1	none
COc1ccc(C2=Nc3ccccc3N(C(=O)c3ccncc3)C2C(=O)NC(C)C)cc1 (configuration not stated)	none (no result: AHR activator, DAX1 inh-1)
CCn1c(=O)cc(OCC(=O)NCc2cccs2)c2ccccc21	AHR activator 67.9
O=C(O)c1cccc2c1C(=O)N(Cc1ccccc1)C2	ssDAF12 agonist 1.2
N#CC1C(C#N)N2CCCN2C1c1ccc(Cl)cc1 (configuration not stated)	AHR activator 48.4, hcDAF-12 act 5.8
O=C(COc1ccc2ccccc2c1Br)N1CCCC1	DAX1 inh-2 3.9
Cc1cc(C)nc(NC(=O)/C=C/c2ccccc2Cl)c1	hgDAF-12 ag 12
CC(C)OCCCNc1ncnc2c1cnn2-c1ccccc1	hgDAF-12 ag 11.8
O=C(O)c1ccccc1SCC(=O)N1CCc2ccccc21	ssDAF12 agonist 7.6
CSc1ncccc1C(=O)Nc1nnc(C2CC2)s1	AHR activator 60.7
CCc1ccc(NC(=O)c2cccnc2)cc1	AHR activator 54.1
O=C1NC(=O)C2(CCCCC2C2CCCCC2)N1 (configuration not stated)	none (no result: AHR activator)
CC(C)(C)n1nnnc1C(c1cccc(C(F)(F)F)c1)N1CCC(O)CC1 (configuration not stated)	none
O=C(c1ccc2oc(Cc3ccc(Cl)cc3)nc2c1)N1CCCCC1CCO (configuration not stated)	none
O=C1CC(=O)Nc2cc(S(=O)(=O)Nc3cccc(C(F)(F)F)c3)ccc2N1	none
CCOC(=O)N1CCN(C(=O)COc2cc(=O)n(C)c3ccccc23)CC1	none
CNC(=S)N(CCc1c(C)[nH]c2ccc(C)cc12)Cc1ccc(OC)c(OC)c1	none
O=C(c1ccc(Cl)c(Cl)c1)N1CCN(c2ccccn2)CC1	none (no result: AHR activator)
CCCCNc1nc2c(S(=O)(=O)c3ccccc3)nnn2c2ccccc12	none
CSC(=NC#N)N1CCN(C(=NC#N)SC)CC1	DAX1 inh-1 4.7
ClC(CCN1CCN(Cc2ccccc2)CC1)c1ccccc1 (configuration not stated)	DAX1 inh-1 5.7
O=C(c1cccc(COc2ccc(Cl)cc2Cl)c1)N1CCN(c2ccccn2)CC1	hgDAF-12 ag 11
CC(=O)Nc1ccc(S(=O)(=O)N(CC(=O)NCC2CCCO2)Cc2ccccc2Cl)cc1 (configuration not stated)	none (no result: AHR activator)
Nc1nc2c(ncn2[C@@H]2O[C@H](C(=O)N[C@H](Cc3ccccc3)C(=O)NCCCc3ccccc3)[C@@H](O)[C@H]2O)c(=O)[nH]1	none (no result: AHR activator, DAX1 inh-1)
Cc1nn(-c2ccc(F)cc2)c2sc(C(=O)OCC(=O)N3CCC(C)CC3)cc12	DAX1 inh-1 6.3
Cc1noc(C)c1NC(=O)Nc1ccc2c(c1)C(=O)N([C@H](C)CO)C[C@H](C)[C@@H](CN(C)S(=O)(=O)c1ccc(Cl)cc1)OCCCC[C@@H](C)O2	DAX1 inh-1 6.1 (no result: AHR activator)
O=C(CN1C(=O)C(=O)N(C2CCCC2)C1=O)NCCc1ccc(F)cc1	none
CCC(=O)c1ccc(SC(=O)N(C)C)cc1O	none
CCN1CCN(c2ccc(S(=O)(=O)N3CCOCC3)cc2NC(=O)c2cc(F)c(F)c(F)c2F)CC1	none (no result: AHR activator)
COc1ccc2nc(SCC(=O)NC3CCCC3)c(C)cc2c1	none
COc1ccc(S(=O)(=O)NC2CCN(C#N)CC2)cc1	none (no result: AHR activator, DAX1 inh-1, DAX1 inh-2)
COc1cccc(C(=O)NC(=S)Nc2ccc3c4c(cccc24)CC3)c1	AHR activator 67
COc1ccc(-n2nnnc2C(CCc2ccccc2)N2CCN(C/C=C/c3ccccc3)CC2)cc1 (configuration not stated)	none (no result: AHR activator, DAX1 inh-1)
